Several values for one entry are separate records, joined by “and”; a condition that tells them apart may be missing. Equal entries are not always repeated. Among all 73,000 compounds or so, about 2,500 (3.4%) were called active. Not shown: some 7% with an inconclusive outcome. Calls come from the whole dose curve; as a rule, active = well fitted inhibition curve with a large enough effect; inconclusive = small, poorly fitted or top-dose-only effect; inactive = no such curve, though single readings can be large or run the other way. The entries come from a sample that favours actives as a whole. A structure can be active in one record and inactive in another.
The compounds below were run against 3-hydroxyacyl-CoA dehydrogenase type-2 (Homo sapiens) (UniProt Q99714) (assay: qHTS Assay for Inhibitors of HADH2 (Hydroxyacyl-Coenzyme A Dehydrogenase, Type II)). Conditions: recombinant HADH2, NADH fluorescence, beta-hydroxybutyryl-CoA; series mostly up to 57.1 µM; activity change, negative = inhibition: at the top concentration.
3-hydroxyacyl-CoA dehydrogenase type-2 (Homo sapiens), sequence (Q99714 whole entry, looked up): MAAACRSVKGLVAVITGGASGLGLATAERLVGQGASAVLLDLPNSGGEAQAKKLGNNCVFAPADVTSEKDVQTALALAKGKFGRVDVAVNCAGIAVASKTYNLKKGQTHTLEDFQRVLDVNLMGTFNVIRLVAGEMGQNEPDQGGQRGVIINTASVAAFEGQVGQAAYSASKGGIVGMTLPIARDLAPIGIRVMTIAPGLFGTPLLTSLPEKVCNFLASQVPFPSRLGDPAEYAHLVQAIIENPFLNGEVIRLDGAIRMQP
3-hydroxyacyl-CoA dehydrogenase type-2 (Homo sapiens), sequence (Q99714 whole entry, looked up): as above
Description: Assay Overview: NIH Molecular Libraries Screening Centers Network [MLSCN] NIH Chemical Genomics Center [NCGC] Structural Genomics Consortium [SGC] Grant Number: None HADH2: Hydroxyacyl-Coenzyme A dehydrogenase, type II, was supplied by researchers at the Structural Genomics Consortium, Oxford University lab (PI Udo Oppermann). The mitochondrial enzyme 17-hydroxysteroid dehydrogenase type 10 (HSD17-10) previously classified as type II hydroxyacyl-CoA dehydrogenase (HADH2) catalyzes the NAD+ dependent oxidation of a variety of substrates including acyl-CoAs, androgens and neurosteroids as well as bile acids(Shafqat N, Marschall HU, Filling C, et al. Biochemical Journal. 2003;376(Pt 1):49-60). The role in neurodegeneration by binding to amyloid-peptide led to its identification (Oppermann UC, et al FEBS Letters. 1999;451(3):238-242 and Yan SD, et al. Nature. 1997;389(6652):689-695), and mutations in its gene appear to be causative for 2-methyl-3-hydroxybutyryl-CoA dehydrogenase deficiency (Ofman R, et al. American Journal of Human Genetics. 2003;72(5):1300-1307). The enzyme was produced by E.coli fermentation as His-tagged recombinant for the purpose of X-ray structure determination, and had been mass-spectrometry characterized. Inhibition of HADH2 activity was screened by utilizing beta-hydroxybutyryl coenzyme A as an electron donor and NAD+ as an electron acceptor/cofactor. An increase in the fluorescence intensity due to conversion of NAD+ to NADH was used to measure the enzyme activity.
Assay Protocol: Buffer: 100 mM Tris-HCl pH 9.0, containing 0.01 % Tween-20. Reagents/Controls: Buffer in columns 3 and 4 as negative control (no enzyme). Substrate/cofactor solution: 1 mM NAD+ and 90 uM beta-hydroxybutyryl coenzyme A (Sigma-Aldrich, St. Louis, MO) final concentrations dispensed throughout the plate. Enzyme: 20 nM HADH2 final concentration in columns 1, 2, 5-48. Column 1 is neutral (100% activity). Column 2 contained titration of apomorphine (Sigma-Aldrich, A 4393, PubChem CID 2215, top concentration 500 uM, then 1:2 dilution in duplicate) Assay Steps: Three uL of enzyme were dispensed to 1536-well Greiner black solid bottom plates. Compounds and controls (23 nL) were transferred via Kalypsys PinTool. The plates were incubated for 15 min at room temperature, and then 1 uL of substrate/cofactor solution was added to start the reaction. The plates were immediately transferred to and read every 30 seconds for 4 min on ViewLux High-throughput CCD imager (Perkin-Elmer) using 360 nm excitation and 450 nm emission fluorescence protocol. The fluorescence intensity difference between the last and the first time points was used to compute reaction progress.
With `COc1ccc2c(=O)cc(-c3ccccc3)oc2c1O` the “activity change, negative = inhibition” value was -7.36% (inactive). In the case of `Cc1cccc(NC(=O)CSc2nc3c(c(=O)[nH]2)CCC3)c1C`, the “activity change, negative = inhibition” value is reported as 2.6% (inactive). In the case of `Cc1cccc(-n2c(N)cc(=O)nc2SC(C)C(=O)NC2CCCCC2)c1` (stereo unspecified), the “activity change, negative = inhibition” value is reported as 3.12% (inactive). With `c1ccc2sc(SCCSc3nc4ccccc4s3)nc2c1` the activity change, negative = inhibition was 16.5% [at 11.4 µM] (inactive). In the case of `NS(=O)(=O)c1cc(C(=O)O)c(Cl)c([N+](=O)[O-])c1Cl`, the activity change, negative = inhibition is reported as 11.6% [at 11.4 µM] (inactive). For `c1ccc(Oc2ccccc2)cc1`, the “activity change, negative = inhibition” value was 4.03% (inactive). For `N#Cc1ccccc1-n1c(N)c(C(=O)N2CCCC2)sc1=S`, the Potency was 2.51 µM (active). With `Nc1ccc2[nH]cc(CCC(=O)O)c2c1` the activity change, negative = inhibition was -22.6% [at 11.4 µM] (inactive). With `CCOC(=O)c1cc2ccccc2nc1C` the Potency was “inactive”. In the case of `Cc1ccc(OCC(=O)Nc2ccc(-c3nnc(-c4ccco4)o3)cc2)cc1`, the “activity change, negative = inhibition” value is reported as 13.8% (inactive). In the case of `O=c1cc(-c2ccccc2)nc(N2CCCCC2)[nH]1`, the “activity change, negative = inhibition” value is reported as -16.5% (inactive). `O=c1[nH]c(-c2ccccc2)c(-c2ccccc2)[nH]1` was tested, and the Potency was 3.16 µM (active). `CC(=O)OCC1OC(C#CCCCc2ccccc2)C=CC1OC(C)=O` (stereo unspecified) was tested, and the activity change, negative = inhibition was -21.4% [at 11.4 µM] (inactive) and -18.3% [at 11.4 µM] (inactive). For `O=C(O)COc1c(Cl)cc(Cl)c2cccnc12`, the activity change, negative = inhibition was 7.63% [at 11.4 µM] (inactive). `CCOCCCNC(=O)c1c[nH]c2cc(C)ccc2c1=O` was tested, and the “activity change, negative = inhibition” value was -1.39% (inactive). With `CC(Sc1nc2ccccc2c(=O)n1Cc1ccco1)C(=O)c1ccccc1` (stereo unspecified) the “activity change, negative = inhibition” value was 0.159% (inactive). For `C#CCC(C(=O)OC)(C(=O)OC)C(C[N+](=O)[O-])c1ccccc1` (stereo unspecified), the activity change, negative = inhibition was 1.44% [at 11.4 µM] (inactive). For `O=C(Cn1ccc(=O)[nH]c1=O)Nc1ccc(C(=O)O)c(O)c1`, the “activity change, negative = inhibition” value was -10.7% [at 11.4 µM] (inactive). `COCCn1c(=O)c(C)nc2cnc(N(C)C)nc21` was tested, and the “activity change, negative = inhibition” value was -8.66% (inactive). In the case of `CCOC(=O)c1cc(-c2nnc(-c3cc(OC)c(OC)c(OC)c3)o2)c(C)nc1C`, the Potency is reported as 5.01 µM (active). `CN1CCN(c2ncc3nc(-c4ccc(Cl)cc4)c(=O)n(-c4ccccc4)c3n2)CC1` was tested, and the “activity change, negative = inhibition” value was 43.8% (inactive). For `COc1ccc(OC)c(C(=O)CSc2nnc(-c3cccs3)o2)c1`, the Potency was 25.1 µM (active). In the case of `CCN(CC)CCCCn1c(-c2ccccc2)nc2c(N3CCOCC3)nc(C)nc21`, the “activity change, negative = inhibition” value is reported as -22.3% (inactive). `CC1(CCC(=O)OC2CCCCC2)OCCO1` was tested, and the activity change, negative = inhibition was -20.4% [at 11.4 µM] (inactive). `COc1ccc(N)c(C)c1` was tested, and the “activity change, negative = inhibition” value was -15.2% (inactive). With `CCCc1[nH]nc2c1C(c1ccc(Br)s1)C(C#N)=C(N)O2` (stereo unspecified) the Potency was 10 µM (active). For `O=C(Oc1cccnc1)c1cc2ccccc2oc1=O`, the Potency was 20 µM (active). In the case of `CS(=O)(=O)Nc1cccc(-c2cncnc2Nc2ccccc2)c1`, the “activity change, negative = inhibition” value is reported as -11.2% (inactive). With `CCNCCCNCCCNCCCNCC` the “activity change, negative = inhibition” value was 6.34% (inactive). `CS(=O)(=O)N1CCC2(CC1)CN(Cc1ccccc1)C2` was tested, and the “activity change, negative = inhibition” value was 3.96% (inactive). With `Cc1cccn2c(=O)c3cc(C(=O)N4COCC4(C)C)n(C)c3nc12` the Potency was 25.1 µM (active). In the case of `Cc1ccc(S(=O)(=O)NCc2nc3ccccc3c(=O)n2N)cc1`, the “activity change, negative = inhibition” value is reported as 9.48% (inactive). In the case of `COc1cccc(-c2nn(C)c3sc(C(=O)N4CCN(c5ccccc5)CC4)cc23)c1`, the “activity change, negative = inhibition” value is reported as -8.9% (inactive). For `Oc1ccc(O)c2c(O)cccc12`, the Potency was 1.26 µM (active). `C=C(C)C1CC=C(C)C(O)C1` (stereo unspecified) was tested, and the “activity change, negative = inhibition” value was 1.28% (inactive). `CNc1cc(-c2c(C)noc2C)ncn1` was tested, and the “activity change, negative = inhibition” value was 1.11% (inactive). With `COc1ccc(CCn2c(=N)c(C(=O)NCc3ccco3)cc3c(=O)n4cccc(C)c4nc32)cc1` the “activity change, negative = inhibition” value was 3.86% (inactive). In the case of `Cc1cccn2c(=O)c3cc(C#N)c(=NC(=O)c4cccnc4)n(CC4CCCO4)c3nc12` (stereo unspecified), the Potency is reported as 25.1 µM (active). `O=C(O)[C@@H]1[C@@H](C(=O)O)[C@]23C[C@@]2(C(=O)O)[C@]2(C(=O)O)CCC3=C3CCCC312` was tested, and the activity change, negative = inhibition was 14.2% [at 11.4 µM] (inactive). In the case of `CC(=O)OCCC(C)C`, the “activity change, negative = inhibition” value is reported as -0.625% (inactive). In the case of `N#C/C(=C\c1ccc(O)c(O)c1)C(=O)NCc1ccccc1`, the Potency is reported as “inactive and 15.8 µM (active)”. For `O=C(c1ccc(F)cc1)C1CCN(CCCCc2ccccc2)CC1`, the “activity change, negative = inhibition” value was 9.57% (inactive). With `CCOC(=O)N/N=C1/C[C@@H](O)[C@@H](O)[C@@H]2[C@@H]3C(=O)N(CC)C(=O)[C@H]3CC[C@H]12` the “activity change, negative = inhibition” value was 11.3% [at 11.4 µM] (inactive). With `O=C(NCCc1ccc(Cl)cc1)C1CC(=O)N(C2CCCCC2)C1` (stereo unspecified) the “activity change, negative = inhibition” value was 3% (inactive). `CS(=O)(=O)N1CCN(C(=O)c2cc3ccccc3oc2=O)CC1` was tested, and the “activity change, negative = inhibition” value was -7.15% (inactive). With `O=c1[nH]c(=O)c2nc3ccccc3nc2[nH]1` the “activity change, negative = inhibition” value was -14% (inactive). With `O=C(Nc1nc(-c2ccncc2)cs1)C1COc2ccccc2O1` (stereo unspecified) the Potency was 1 µM (active). In the case of `CCOc1nc(OCC)nc(-n2cc(-c3ccccc3)nn2)n1`, the “activity change, negative = inhibition” value is reported as 5.08% (inactive). For `COC(=O)c1ccc2c(=O)n(CC3CCCO3)c(=S)[nH]c2c1` (stereo unspecified), the “activity change, negative = inhibition” value was -4.1% (inactive). In the case of `CC(C)C[C@@H](CC(=O)N[C@@H](CCC(=O)O)CC(=O)O)NC(=O)[C@@H]1CCCC[C@H]1NC(=O)C[C@@H](NC(=O)C[C@H](CO)NC(=O)[C@@H]1CCCC[C@H]1N)C(C)C`, the “activity change, negative = inhibition” value is reported as -24.3% (inactive). `CC1CCCCN1CCCNC(=O)c1ccc(-n2c(=O)c(=O)[nH]c3ccccc32)cc1` (stereo unspecified) was tested, and the “activity change, negative = inhibition” value was -2.23% (inactive).

From PubChem BioAssay AID886 (National Center for Advancing Translational Sciences (NCATS), 2007)
% is set by controls: 0 for no effect and ±100 for the full control effect; potency is the fitted concentration of half-maximal effect.
Note: nearly all actives have a fitted effect of over 60% in size.
